From PubChem BioAssay (EPA / NIEHS)
The source made the active and inactive calls. How the source made its calls: active means hit-call score of the fitted dose curve at least 0.9, where 1 is the maximum; inactive means score below 0.9.

Tests used:
[1] = molecular target: Transcription factor E2F1 (Homo sapiens) (UniProt Q01094); assay: ATG_E2F_CIS: Attagene CIS-FACTORIAL HepG2 Assay for human E2F Transcription Factor 1 (AID 2282935); conditions: HepG2 Attagene cis-reporter, E2F reporter RNA transcripts; actives raise or lower the signal
How it was run: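 Transient MRTU transfection of HepG2; 24 h compound exposure; RNA → oligo(dT) RT → PCR → FAM label → HpaI cut → CE fluorescence. Gain/loss of signal fit against DMSO.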

[2] = ATG_E_Box_CIS: Attagene CIS-FACTORIAL HepG2 Assay for human Enhancer Box (E-box) (AID 2282936); conditions: HepG2 E-box cis-reporter transcription, actives raise or lower the signal
How it was run: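 Transiently transfected HepG2, endogenous TF-driven reporters, 24 h dosing. Readout: RT-PCR plus capillary electrophoresis of fluorescent reporter fragments. Gain or loss of signal fitted bidirectionally against DMSO baseline.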

[3] = ATG_M_61_CIS: Attagene CIS-FACTORIAL HepG2 Assay for M61 Transcription Factor (Internal Marker) (AID 2282937); conditions: HepG2 Attagene CIS-FACTORIAL M61 internal marker reporter; actives raise or lower the signal
How it was run: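 Human liver HepG2, transient MRTU transfection (cis promoter elements), 24 h compound. Total RNA → oligo(dT) RT → PCR → FAM label → HpaI → CE. Internal background marker; bidirectional fitting, DMSO = baseline.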

[4] = ATG_EGR_CIS: Attagene CIS-FACTORIAL HepG2 Assay for human Early Growth Response 1 (EGR1) (AID 2282938); conditions: HepG2 Attagene CIS-FACTORIAL EGR reporter mRNA; actives raise or lower the signal
How it was run: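 Transient transfection of human HepG2 with multiple cis-regulated reporter units, chemical exposure 24 h, total RNA isolated. Reverse transcription, PCR, fluorescent labelling and capillary electrophoresis quantify reporter transcripts; activity fitted bidirectionally against DMSO.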

[5] = ATG_M_19_CIS: Attagene CIS-FACTORIAL HepG2 Assay for M19 Transcription Factor (Internal Marker) (AID 2282939); conditions: HepG2 Attagene CIS-FACTORIAL M19 internal marker reporter; actives raise or lower the signal
How it was run: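 HepG2, MRTU transient transfection, 24 h dosing. Total RNA → RT-PCR → 6-FAM primer extension → HpaI digest → CE fluorescence. Bidirectional curve fit, DMSO negative control.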

[6] = ATG_ERE_CIS: Attagene CIS-FACTORIAL HepG2 Assay for Estrogen Response Element (ERE) (AID 2282940); conditions: HepG2 ERE cis-reporter, Attagene RNA transcript; actives raise or lower the signal
How it was run: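 After a 24 h chemical treatment, RNA from reporter-transfected HepG2 cells is reverse-transcribed, PCR-amplified and fluorescently labelled. Fragments separated by capillary electrophoresis give reporter signal; DMSO serves as negative control.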

[7] = ATG_Ets_CIS: Attagene CIS-FACTORIAL HepG2 Assay for human Erythroblast Transformation Specific (ETS) (AID 2282941); conditions: HepG2 ETS cis-reporter transcription, actives raise or lower the signal
How it was run: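 RT-PCR/capillary electrophoresis fluorescence read-out of reporter mRNA; HepG2 transient multi-reporter transfection; 24 h compound exposure; gain or loss of signal fitted bidirectionally relative to DMSO.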

[8] = molecular target: Hepatocyte nuclear factor 3-beta (Homo sapiens) (UniProt Q9Y261); assay: ATG_FoxA2_CIS: Attagene CIS-FACTORIAL HepG2 Assay for human Forkhead box A2 (FOXA2) (AID 2282942); conditions: HepG2 cis-reporter transcription factor activity, 24 h; actives raise or lower the signal
How it was run: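 Transient MRTU transfection of HepG2 liver cells; 24 h treatment; total RNA → oligo(dT) RT → PCR → FAM primer extension → HpaI cut → CE. Bidirectional fit vs DMSO.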

[9] = ATG_FoxO_CIS: Attagene CIS-FACTORIAL HepG2 Assay for human Forkhead box O (FoxO) (AID 2282943); conditions: HepG2 Attagene cis-reporter, FoxO element, mRNA; actives raise or lower the signal
How it was run: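 HepG2 cells transiently transfected with cis-element-driven reporter units report endogenous FoxO activity. After 24 h chemical exposure, reporter mRNA quantified by RT-PCR, fluorescent labeling, HpaI digestion and capillary electrophoresis; bidirectional fit versus DMSO.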

[10] = ATG_GATA_CIS: Attagene CIS-FACTORIAL HepG2 Assay for human GATA Binding Protein (AID 2282944); conditions: HepG2 GATA cis-element reporter, Attagene multiplex mRNA; actives raise or lower the signal
How it was run: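 Cells: HepG2, transiently transfected with cis-regulated reporter transcription units. Exposure: 24 h. Detection: RT-PCR plus capillary electrophoresis of FAM-labeled fragments. Analysis: bidirectional, DMSO as baseline.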

[11] = ATG_GLI_CIS: Attagene CIS-FACTORIAL HepG2 Assay for human Zinc Finger Protein GLI1 (AID 2282945); conditions: HepG2, Attagene cis-factorial reporter mRNA, GLI element; actives raise or lower the signal
How it was run: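 Transiently transfected HepG2 cells report endogenous transcription factor activity via cis-element-driven reporter units. After 24 h compound exposure, reporter mRNA was measured by RT-PCR with capillary electrophoresis; bidirectional fitting against DMSO baseline.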

[12] = molecular target: Bile acid receptor (Homo sapiens) (UniProt Q96RI1); assay: ATG_IR1_CIS: Attagene CIS-FACTORIAL HepG2 Assay for human Nuclear Receptor Subfamily 1 Group H Member 4 (NR1H4), IR1 submotif (AID 2282946); conditions: IR1 reporter transcription, actives raise or lower the signal
How it was run: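 Fluorescence of capillary-separated, HpaI-digested RT-PCR reporter products gave IR1-element mRNA induction in HepG2 cells 24 h after dosing. Endogenous transcription factors drove the cis-regulated reporters; activity was fitted bidirectionally against DMSO.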

[13] = ATG_ISRE_CIS: Attagene CIS-FACTORIAL HepG2 Assay for human Interferon Regulatory Factor 1 (IRF1) binding to an Interferon-Stimulated Response Element (ISRE) (AID 2282948); conditions: HepG2 ISRE cis-reporter (Attagene), mRNA transcription readout; actives raise or lower the signal
How it was run: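 Read-out: fluorescent RT-PCR products resolved by capillary electrophoresis, reporting endogenous transcription factor activity via ISRE-driven reporter mRNA in transfected HepG2 cells dosed for 24 h; gain or loss fitted relative to DMSO.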

[14] = ATG_M_32_CIS: Attagene CIS-FACTORIAL HepG2 Assay for M32 Transcription Factor (Internal Marker) (AID 2282949); conditions: HepG2 Attagene cis-factorial M32 reporter, mRNA; actives raise or lower the signal;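 further: background control marker of the multiplexed CIS panel rather than a real target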
How it was run: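 Using DMSO as baseline, bidirectional curve fits were applied to reporter mRNA signals. These came from transiently transfected HepG2 cells exposed for 24 h, with RNA analysed by RT-PCR, FAM primer extension, HpaI digestion and CE.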

[15] = ATG_M_06_CIS: Attagene CIS-FACTORIAL HepG2 Assay for M06 Transcription Factor (Internal Marker) (AID 2282950); conditions: HepG2 Attagene CIS-FACTORIAL M06 internal marker reporter; actives raise or lower the signal
How it was run: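 Measured 24 h post-dosing in transiently transfected HepG2 cells, this internal-marker endpoint reports reporter mRNA via RT-PCR with fluorescent primer extension and capillary electrophoresis. DMSO served as negative control and baseline for bidirectional fitting.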

[16] = molecular target: Hypoxia-inducible factor 1-alpha (Homo sapiens) (UniProt Q16665); assay: ATG_HIF1a_CIS: Attagene CIS-FACTORIAL HepG2 Assay for human Hypoxia Inducible Factor 1 (HIF1A) (AID 2282951); conditions: HepG2 Attagene cis-factorial HIF1a reporter transcription; actives raise or lower the signal
How it was run: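 Transient MRTU transfection of human HepG2 liver cells, 24 h compound treatment, then total RNA isolation, oligo(dT) reverse transcription, PCR amplification, fluorescent labelling and capillary electrophoresis of reporter fragments. Gain or loss relative to DMSO.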

[17] = molecular target: Hepatocyte nuclear factor 6 (Homo sapiens) (UniProt Q9UBC0); assay: ATG_HNF6_CIS: Attagene CIS-FACTORIAL HepG2 Assay for human Hepatocyte Nuclear Factor 6 (HNF6) (AID 2282952); conditions: HepG2 Attagene cis-factorial HNF6 reporter transcription; actives raise or lower the signal
How it was run: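 Readout: fluorescent reporter-transcript fragments resolved by capillary electrophoresis after RT-PCR, reflecting endogenous factor activity in transfected HepG2. Exposure 24 h. Gain or loss of signal fitted bidirectionally against DMSO.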

[18] = molecular target: Heat shock factor protein 1 (Homo sapiens) (UniProt Q00613); assay: ATG_HSE_CIS: Attagene CIS-FACTORIAL HepG2 Assay for human Heat Shock Transcription Factor 1 (HSE) (AID 2282953); conditions: HepG2 HSE cis-reporter, Attagene RNA transcription; actives raise or lower the signal
How it was run: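 Reporter mRNA induction in HepG2 is measured 24 h after dosing, using transiently transfected multiplexed cis-regulated reporter units. Signal comes from capillary electrophoresis of labelled RT-PCR products, with DMSO as negative control.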

[19] = ATG_MRE_CIS: Attagene CIS-FACTORIAL HepG2 Assay for human Metal Responsive Element (MRE) (AID 2282954); conditions: HepG2 MRE cis-reporter transcription, Attagene multiplex; actives raise or lower the signal
How it was run: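 RT-PCR/capillary electrophoresis readout of reporter mRNA, 24 h post-dosing, in HepG2 cells transfected with multiplexed cis-regulated reporter constructs. Gain or loss of signal fitted bidirectionally against DMSO baseline.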

Measured: outcome

Chain of Hepatocyte nuclear factor 3-beta (Homo sapiens) (Q9Y261 whole entry, looked up): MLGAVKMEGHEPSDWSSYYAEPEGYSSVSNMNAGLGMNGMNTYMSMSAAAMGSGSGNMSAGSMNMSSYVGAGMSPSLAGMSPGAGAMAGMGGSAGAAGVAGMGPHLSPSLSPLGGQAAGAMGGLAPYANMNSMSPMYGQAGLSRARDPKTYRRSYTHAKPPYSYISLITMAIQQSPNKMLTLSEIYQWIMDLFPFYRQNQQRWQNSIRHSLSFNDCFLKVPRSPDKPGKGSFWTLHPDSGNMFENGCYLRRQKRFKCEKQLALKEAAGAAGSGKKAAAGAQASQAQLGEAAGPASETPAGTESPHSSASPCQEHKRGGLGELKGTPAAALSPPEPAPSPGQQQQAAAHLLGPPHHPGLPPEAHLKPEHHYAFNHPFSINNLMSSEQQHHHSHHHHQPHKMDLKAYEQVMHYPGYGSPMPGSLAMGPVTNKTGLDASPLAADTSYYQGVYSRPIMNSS
Chain of Bile acid receptor (Homo sapiens) (Q96RI1 whole entry, looked up): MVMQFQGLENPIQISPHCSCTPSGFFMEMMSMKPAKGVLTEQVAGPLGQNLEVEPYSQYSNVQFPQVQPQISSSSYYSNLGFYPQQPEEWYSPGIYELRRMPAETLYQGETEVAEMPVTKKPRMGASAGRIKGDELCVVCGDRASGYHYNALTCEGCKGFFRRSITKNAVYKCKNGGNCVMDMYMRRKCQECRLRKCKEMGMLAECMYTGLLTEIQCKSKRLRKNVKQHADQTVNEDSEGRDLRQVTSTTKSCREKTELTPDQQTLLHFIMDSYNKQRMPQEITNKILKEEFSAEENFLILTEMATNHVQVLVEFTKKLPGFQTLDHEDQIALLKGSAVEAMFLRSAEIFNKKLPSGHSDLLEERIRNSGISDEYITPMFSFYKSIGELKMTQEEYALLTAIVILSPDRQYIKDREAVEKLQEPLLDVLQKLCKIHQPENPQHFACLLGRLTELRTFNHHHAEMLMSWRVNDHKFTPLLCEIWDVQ
Chain of Hepatocyte nuclear factor 6 (Homo sapiens) (Q9UBC0 whole entry, looked up, the tested form may be a part): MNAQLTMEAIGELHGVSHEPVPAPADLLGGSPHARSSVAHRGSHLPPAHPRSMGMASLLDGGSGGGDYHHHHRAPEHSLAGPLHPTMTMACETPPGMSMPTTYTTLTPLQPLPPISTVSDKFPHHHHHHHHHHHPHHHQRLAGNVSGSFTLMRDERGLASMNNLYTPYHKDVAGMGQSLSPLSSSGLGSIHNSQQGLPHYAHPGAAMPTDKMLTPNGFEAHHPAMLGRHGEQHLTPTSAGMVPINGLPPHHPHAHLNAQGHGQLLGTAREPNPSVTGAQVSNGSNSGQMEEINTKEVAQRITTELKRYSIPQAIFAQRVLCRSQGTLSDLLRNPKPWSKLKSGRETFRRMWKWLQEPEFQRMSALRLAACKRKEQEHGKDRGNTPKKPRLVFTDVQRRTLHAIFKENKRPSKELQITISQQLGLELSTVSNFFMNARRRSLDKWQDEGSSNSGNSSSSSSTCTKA
Chain of Hypoxia-inducible factor 1-alpha (Homo sapiens) (Q16665 whole entry, looked up, the tested form may be a part): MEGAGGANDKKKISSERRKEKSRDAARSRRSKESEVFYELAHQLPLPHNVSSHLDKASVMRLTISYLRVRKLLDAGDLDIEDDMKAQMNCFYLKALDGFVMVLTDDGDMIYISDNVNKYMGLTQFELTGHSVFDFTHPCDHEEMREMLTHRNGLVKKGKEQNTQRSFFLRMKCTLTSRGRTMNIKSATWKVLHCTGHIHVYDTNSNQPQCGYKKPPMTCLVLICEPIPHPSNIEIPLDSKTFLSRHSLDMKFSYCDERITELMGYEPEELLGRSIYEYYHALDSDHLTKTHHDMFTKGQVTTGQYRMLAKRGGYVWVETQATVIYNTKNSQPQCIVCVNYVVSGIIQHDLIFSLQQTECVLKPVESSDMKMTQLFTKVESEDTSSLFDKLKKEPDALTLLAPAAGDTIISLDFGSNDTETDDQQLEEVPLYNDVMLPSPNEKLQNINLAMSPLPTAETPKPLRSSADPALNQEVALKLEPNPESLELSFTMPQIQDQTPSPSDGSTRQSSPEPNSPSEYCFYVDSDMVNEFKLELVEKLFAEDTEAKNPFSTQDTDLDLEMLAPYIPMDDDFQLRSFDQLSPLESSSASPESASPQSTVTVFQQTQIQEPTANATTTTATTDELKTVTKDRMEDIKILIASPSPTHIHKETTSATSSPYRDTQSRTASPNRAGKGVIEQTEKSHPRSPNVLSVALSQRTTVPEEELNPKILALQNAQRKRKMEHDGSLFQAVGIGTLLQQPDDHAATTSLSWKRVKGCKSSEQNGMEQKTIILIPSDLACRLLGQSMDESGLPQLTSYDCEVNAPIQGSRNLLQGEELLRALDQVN
Chain of Heat shock factor protein 1 (Homo sapiens) (Q00613 whole entry, looked up): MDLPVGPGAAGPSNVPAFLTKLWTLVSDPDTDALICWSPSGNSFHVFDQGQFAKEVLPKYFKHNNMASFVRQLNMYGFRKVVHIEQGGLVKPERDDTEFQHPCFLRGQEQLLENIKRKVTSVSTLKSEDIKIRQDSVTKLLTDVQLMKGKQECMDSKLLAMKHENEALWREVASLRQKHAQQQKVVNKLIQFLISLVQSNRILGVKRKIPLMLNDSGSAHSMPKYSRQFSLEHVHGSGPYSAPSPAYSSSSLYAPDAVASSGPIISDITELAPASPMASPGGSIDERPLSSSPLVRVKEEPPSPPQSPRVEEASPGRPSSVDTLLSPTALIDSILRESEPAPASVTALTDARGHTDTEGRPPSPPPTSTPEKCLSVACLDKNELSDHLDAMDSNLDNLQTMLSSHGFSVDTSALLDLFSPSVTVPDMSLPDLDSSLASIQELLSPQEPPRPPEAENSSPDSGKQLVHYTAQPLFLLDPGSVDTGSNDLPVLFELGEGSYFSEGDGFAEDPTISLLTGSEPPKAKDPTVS
Chain of Transcription factor E2F1 (Homo sapiens) (Q01094 whole entry, looked up): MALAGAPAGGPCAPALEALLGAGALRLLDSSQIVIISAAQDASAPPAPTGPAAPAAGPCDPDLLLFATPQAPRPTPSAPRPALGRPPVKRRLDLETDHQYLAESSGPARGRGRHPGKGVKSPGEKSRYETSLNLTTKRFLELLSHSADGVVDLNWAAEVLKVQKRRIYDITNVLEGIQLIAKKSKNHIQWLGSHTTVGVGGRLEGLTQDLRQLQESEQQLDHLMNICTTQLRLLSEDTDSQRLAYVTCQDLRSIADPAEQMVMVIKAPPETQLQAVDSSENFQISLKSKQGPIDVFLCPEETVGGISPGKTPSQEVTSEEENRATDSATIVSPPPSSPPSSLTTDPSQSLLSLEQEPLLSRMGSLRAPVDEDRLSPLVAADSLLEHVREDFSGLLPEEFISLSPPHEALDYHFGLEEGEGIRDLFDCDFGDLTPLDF

CC=CC(=O)OCC(C)C
inactive: [1] | [2] | [3] | [4] | [5] | [6] | [7] | [8] | [9] | [10] | [11] | [12] | [13] | [14] | [15] | [16] | [17] | [18] | [19]

Nc1ccc(Cl)c(N)c1
inactive: [1] | [2] | [3] | [4] | [5] | [6] | [7] | [8] | [9] | [10] | [11] | [12] | [13] | [14] | [15] | [16] | [17] | [18] | [19]

c1ccc(-c2nc3ccccc3[nH]2)cc1
inactive: [1] | [2] | [3] | [4] | [5] | [6] | [7] | [8] | [9] | [10] | [11] | [12] | [13] | [14] | [15] | [16] | [17] | [18] | [19]

O=C(O)C1CCC(C(=O)O)CC1 (stereo unspecified)
inactive: [1] | [2] | [3] | [4] | [5] | [6] | [7] | [8] | [9] | [10] | [11] | [12] | [13] | [14] | [15] | [16] | [17] | [18] | [19]
